Consider twelve molecules from PubChem BioAssay (Tox21).

Values without a mark were called inactive. Inconclusive results are not listed. Calls of active or inactive are those of the source. Calls come from the whole dose curve; as a rule, active = well fitted curve in the direction sought with a large enough effect in the repeat runs; inconclusive = weak or mixed curves; inactive = no such curve, though single readings can be large; an effect the other way counts as inactive or inconclusive.

Assay [1] is described as follows: qHTS RealTime-Glo MT Cell Viability Assay in HEK293 cells - 16 hour (AID 1224872). Note: top concentration of the series differs between compounds; nearly all actives have a fitted effect of over 50% in size. The procedure, abridged:
(§1)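 HEK293 cells were seeded at 600 cells/well together with NanoLuc luciferase and cell-permeant prosubstrate, preincubated 5 h at 37 C/5% CO2, then given compound in DMSO by pintool. Luminescence from viable-cell prosubstrate reduction was read repeatedly over 40 h.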

Assay [2] in a line: qHTS RealTime-Glo MT Cell Viability Assay in HepG2 cells - 8 hour (AID 1224873). Note: nearly all actives have a fitted effect of over 55% in size. The procedure, abridged:
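HepG2 cells mixed with RealTime-Glo MT reagents (NanoLuc plus cell-permeant prosubstrate) were seeded at 600 cells/well, incubated 5 h at 37 C/5% CO2, then pinned with compounds in DMSO; nonlytic luminescence tracked viability during 40 h treatment.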
For orientation: qHTS replaces the single test concentration by a dilution series.

The nature of assay [3]: qHTS RealTime-Glo MT Cell Viability Assay in HEK293 cells - 40 hour (AID 1224874). Note: nearly all actives have a fitted effect of over 50% in size. Note: potency is the fitted concentration of half-maximal effect. As to conditions: RealTime-Glo luminescence; max response: stronger effect = lower value. The gist of the method:
(§2)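 Viable HEK293 cells reduce a cell-permeant prosubstrate; the product diffuses out and is consumed by NanoLuc in the medium to give light. Compounds went in after a 5 h incubation and plates were read over the treatment course.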

Assay [4] can be described thus: A CellTox Green Cytotoxicity Assay to monitor cytotoxicity in HEK293 cells - 24 hour (AID 1224875). Note: series mostly up to about 77 µM; nearly all actives have a fitted effect of over 45% in size. The gist of the method:
(§3)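 Fluorescence intensity, read at 0, 8, 16, 24, 32 and 40 h of compound treatment, reflected dye binding to DNA of dead HEK293 cells; compounds (23 nL, DMSO) were added 5 h after plating cells with reagent.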

The nature of assay [5]: A CellTox Green Cytotoxicity Assay to monitor cytotoxicity in HepG2 cells - 16 hour (AID 1224876). Note: nearly all actives have a fitted effect of over 45% in size. The procedure, abridged: (§4)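 Using 1536-well format, dye-containing HepG2 suspension was seeded, allowed 5 h at 37 C/5% CO2, dosed by pintool with compounds, positive and negative controls, and imaged for fluorescence across 40 h.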
Assay [6] in a line: qHTS RealTime-Glo MT Cell Viability Assay in HepG2 cells - 32 hour (AID 1224877). Note: nearly all actives have a fitted effect of over 55% in size. The procedure, abridged:
(§5)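 HepG2 cells were seeded at 600 cells/well together with NanoLuc luciferase and a cell-permeant prosubstrate, preincubated 5 h at 37 C/5% CO2, then pin-dosed with compounds in DMSO. Nonlytic luminescence from viable cells was read at each time point.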

Assay [7] in a line: A CellTox Green Cytotoxicity Assay to monitor cytotoxicity in HepG2 cells - 24 hour (AID 1224878). Note: nearly all actives have a fitted effect of over 45% in size. The procedure, abridged:
as §4

Assay [8] is described as follows: A CellTox Green Cytotoxicity Assay to monitor cytotoxicity in HepG2 cells - 40 hour (AID 1224879). Note: nearly all actives have a fitted effect of over 40% in size. The gist of the method: as §4
Assay [9] in a line: qHTS RealTime-Glo MT Cell Viability Assay in HEK293 cells - 0 hour (AID 1224880). Note: top concentration of the series differs between compounds; nearly all actives have a fitted effect of over 45% in size. The procedure, abridged:
as §2

Assay [10] in a line: A CellTox Green Cytotoxicity Assay to monitor cytotoxicity in HEK293 cells - 32 hour (AID 1224881). Note: nearly all actives have a fitted effect of over 40% in size. The gist of the method:
as §3

Assay [11] in a line: A CellTox Green Cytotoxicity Assay to monitor cytotoxicity in HepG2 cells - 0 hour (AID 1224882). Note: nearly all actives have a fitted effect of over 35% in size. The procedure, abridged:
as §4

Assay [12] in a line: A CellTox Green Cytotoxicity Assay to monitor cytotoxicity in HepG2 cells - 32 hour (AID 1224883). Note: nearly all actives have a fitted effect of over 50% in size. The procedure, abridged: as §4
Assay [13] can be described thus: A CellTox Green Cytotoxicity Assay to monitor cytotoxicity in HEK293 cells - 8 hour (AID 1224884). Note: nearly all actives have a fitted effect of over 35% in size. The gist of the method: as §3
Assay [14] is described as follows: qHTS RealTime-Glo MT Cell Viability Assay in HepG2 cells - 16 hour (AID 1224885). Note: nearly all actives have a fitted effect of over 50% in size. The gist of the method: as §5
Assay [15] is described as follows: qHTS RealTime-Glo MT Cell Viability Assay in HEK293 cells - 24 hour (AID 1224886). The procedure, abridged:
as §1

Assay [16] is described as follows: qHTS RealTime-Glo MT Cell Viability Assay in HEK293 cells - 8 hour (AID 1224887). The gist of the method: as §2
Assay [17] is described as follows: A CellTox Green Cytotoxicity Assay to monitor cytotoxicity in HEK293 cells - 16 hour (AID 1224888). Note: nearly all actives have a fitted effect of over 35% in size. The procedure, abridged:
as §3

Assay [18] in a line: qHTS RealTime-Glo MT Cell Viability Assay in HepG2 cells - 0 hour (AID 1224889). Note: nearly all actives have a fitted effect of over 50% in size. The gist of the method:
as §5

The nature of assay [19]: qHTS assay to identify small molecule antagonists of the estrogen receptor alpha (ER-alpha) signaling pathway using the BG1 cell line in the presence of 0.1 nM 17-beta-estradiol - cell viability counter screen (AID 1259241). Note: nearly all actives have a fitted effect of over 40% in size. The procedure, abridged: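 VM7Luc4E2 cells (endogenous full-length ER-alpha, 4xERE-luciferase), cultured 5 days in charcoal-stripped serum, exposed to compounds with 0.1 nM 17beta-estradiol (final) for 22 hr at 37C. Viability read in same wells as live-cell protease fluorescence after 30 min.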

Assay [20] in a line: A CellTox Green Cytotoxicity Assay to monitor cytotoxicity in HepG2 cells - 8 hour (AID 1224890). Note: nearly all actives have a fitted effect of over 45% in size. The gist of the method:
as §4
% is set by controls: 0 for no effect and ±100 for the full control effect.

For `CC(C)CC(C)CC(C)CC(C)COC(=O)c1ccccc1C(=O)OCC(C)CC(C)CC(C)CC(C)C` (centres undefined), the Potency entry in [1], in [8], in [9], in assay [10], in assay [12] and in assay [13] was “inactive” in each case. Also, the Potency result in assay [15], in [16], in assay [18] and in [19] was “inactive” each time. Besides, the result in assay [2], in [4], in [5], in assay [6], in assay [7] and in assay [11] was inactive. In addition, the molecule was classed as inactive in assay [14] and in assay [17]. Further, the max response in assay [3] was 4.21%.

With `O=C(NCCN1CCOCC1)c1ccc(Cl)cc1`, the Potency entry in [1], in assay [8], in [9], in [10], in [12] and in assay [13] was “inactive” in each case. In addition, the Potency result in assay [15], in [16], in [18] and in assay [19] was “inactive” in each case. In addition, the molecule was called inactive in [2], in [4], in [5], in assay [6], in assay [7] and in assay [11]. Also, the call in [14], in [17] and in assay [20] was inactive. The max response in [3] was 5.6%.

For `CC(C)CCCC(C)(C)O`, the Potency result in assay [1], in assay [8], in assay [9], in assay [10], in [12] and in [13] was “inactive” in each case. Besides, the Potency entry in assay [15], in assay [16], in assay [18] and in assay [19] was “inactive” throughout. The molecule was called inactive in [2], in assay [4], in [5], in assay [6], in [7] and in [11]. Besides, the result in assay [14], in assay [17] and in assay [20] was inactive. Besides, in [3], the max response is -4.36%.

For `CCN(C)C(=O)Oc1cccc([C@H](C)N(C)C)c1`, the Potency result in [1], in [8], in assay [9], in assay [10], in assay [12] and in [13] was “inactive” each time. For the same molecule, the Potency entry in assay [15], in assay [16], in assay [18] and in assay [19] was “inactive” in each case. For the same molecule, the call in [2], in [4], in assay [5], in assay [6], in [7] and in assay [11] was inactive. Besides, the molecule was classed as inactive in [14], in [17] and in assay [20]. The max response in [3] was 1.94%.

Regarding `O=S(O)(O)=S`, the activity change, negative = cytotoxicity in assay [1] is 0.498% [at 6.97 µM]; in [9], 1.11% [at 6.97 µM]; in assay [15] it was 1.38% [at 6.97 µM]; in assay [16], 0.371% [at 6.97 µM]; in assay [18], -0.126% [at 6.97 µM]; in assay [19] it was 6.4% [at 8.39 µM]. For the same molecule, the viability change, negative = cytotoxic in assay [2] is 0.222% [at 6.97 µM]. For the same molecule, in [3], the max response was 0.994%. Besides, the activity change in [4] was -0.341% [at 6.97 µM]; in assay [17] it was -0.887% [at 6.97 µM]. Also, the cytotoxicity increase in assay [5] is -0.212% [at 6.97 µM]; in [8], -1.37% [at 6.97 µM]; in [10] it was -0.289% [at 6.97 µM]; in [12] it was 0.202% [at 6.97 µM]; in assay [13] it was -1.12% [at 6.97 µM]; in assay [20] it was 4.07% [at 6.97 µM]. In addition, the activity change, negative = cytotoxic in assay [6] is 5.2% [at 6.97 µM]; in [14], 1% [at 6.97 µM]. The cytotoxicity in assay [7] is -1.5% [at 6.97 µM]; in [11], 8.46% [at 6.97 µM].

`NS(=O)(=O)c1ccc(NC(=O)CCC(=O)O)cc1`: the Potency result in assay [1], in [8], in assay [9], in assay [10], in assay [12] and in assay [13] was “inactive” each time. Further, the Potency entry in assay [15], in [16], in assay [18] and in [19] was “inactive” each time. The molecule was called inactive in assay [2], in assay [4], in [5], in assay [6], in [7] and in assay [11]. For the same molecule, the result in [14], in assay [17] and in assay [20] was inactive. In addition, in assay [3], the max response is 3.03%.

As to `Cc1cc(C(C)(C)C)c(O)c(C)c1CC1=NCCN1`, the Potency entry in assay [1], in assay [8], in assay [9], in [10], in assay [12] and in assay [13] was “inactive” in each case. Also, the Potency entry in assay [15], in [16], in assay [18] and in assay [19] was “inactive” each time. For the same molecule, the molecule was called inactive in assay [2], in assay [4], in [5], in assay [6], in assay [7] and in assay [11]. Moreover, the molecule was called inactive in assay [14], in assay [17] and in assay [20]. Also, the max response in assay [3] is 0.324%.

Turning to `ClCCCl`, the Potency result in [1], in [8], in [9], in assay [10], in assay [12] and in assay [13] was “inactive” each time. Also, the Potency result in [15], in assay [16], in [18] and in assay [19] was “inactive” each time. Further, the call in assay [2], in assay [4], in assay [5], in assay [6], in assay [7] and in [11] was inactive. Also, the molecule was classed as inactive in assay [14], in [17] and in assay [20]. Moreover, the max response in assay [3] is -0.252%.

Regarding `CC1(CO)CN(c2ccccc2)NC1=O` (centres undefined), the Potency entry in assay [1], in [8], in [9], in [10], in [12] and in [13] was “inactive” throughout. The Potency entry in assay [15], in [16] and in assay [19] was “inactive” each time. In addition, the result in assay [2], in [4], in assay [5], in assay [6], in [7] and in assay [11] was inactive. Besides, the outcome in assay [17] and in assay [20] was inactive. In addition, in assay [3], the max response was -10.7%.

On to `CCC(C)(CCC(C)C)C(=O)O` (centres undefined), for which the Potency entry in assay [1], in assay [8], in assay [9], in assay [10], in assay [12] and in assay [13] was “inactive” each time. In addition, the Potency entry in assay [15], in assay [16], in [18] and in assay [19] was “inactive” in each case. Further, the call in assay [2], in assay [4], in assay [5], in assay [6], in [7] and in [11] was inactive. Moreover, the outcome in [14], in assay [17] and in [20] was inactive. Moreover, the max response in assay [3] is 2.99%.

On to `COc1cc2c(cc1OC)C(=O)CC2`, for which the Potency result in assay [1], in assay [8], in assay [9], in assay [10], in assay [12] and in assay [13] was “inactive” throughout. The Potency entry in assay [15], in assay [16], in assay [18] and in [19] was “inactive” in each case. The molecule was classed as inactive in [2], in [4], in assay [5], in assay [6], in assay [7] and in assay [11]. The molecule was classed as inactive in assay [14], in assay [17] and in assay [20]. The max response in [3] was -24.5%.

Regarding `O=C1c2cccc3c2[C@H](CCC3)CN1[C@@H]1CN2CCC1CC2`, the Potency entry in [1], in assay [8], in assay [9], in assay [10], in assay [12] and in assay [13] was “inactive” each time. Further, the Potency result in assay [16] and in assay [19] was “inactive” each time. For the same molecule, the molecule was called inactive in [2], in [4], in assay [5], in assay [6], in assay [7] and in assay [11]. For the same molecule, the molecule was called inactive in [17] and in assay [20]. The Potency in assay [3] is 6.01 µM (active).
